This note sets out measurements from ChEMBL document CHEMBL4513216, “Probing the Open Global Health Chemical Diversity Library for Multistage-Active Starting Points for Next-Generation Antimalarials” (ACS Infect Dis, 2020).

Molecules are shown by their SMILES. In all, about 69,000 compounds went through this assay and about 8,600 (12%) showed an effect of 50% or more. The full list was thinned out, with strong results kept by preference.

The assay concerns Plasmodium berghei. The experiment in a line: Screen against P. berghei liver stage (PbLuc), transformed with Luciferase, at 10uM. The class given is functional, HepG2. Conditions: tested at 10 uM.
Take `O=C1CO[C@H]2CN(Cc3cccc4[nH]ccc34)C[C@@H]2N1C1CCOCC1`: the INHIBITION was found to be 26.8%.
In the case of `Cc1n[nH]c(C2CN(C(=O)CCOCC(F)(F)F)CCO2)n1` (stereo not drawn), the INHIBITION is 13.6%.
The figure for `CC(=O)NCC(=O)N1CCOC2(CCCN(c3cccnc3)C2)C1` (stereo not drawn) is 6.8%; for `CC(C)CN1CCCn2nc(CNC(=O)CCN)cc2C1` it is 16.6%; for `CN(C)C(=O)Cn1c2c(ccc1=O)CC(NCc1cccnc1)CC2` (stereo not drawn) it is 57.1%.
The same measure for `Cn1cc(C2CCCN2CCC(=O)N2CCc3sccc3C2)cn1` (stereo not drawn): 19.2%.
Take `Cc1cc(C(=O)N2C[C@@H]3CC[C@H]2CN(Cc2ccccn2)C3)nc(N)n1`: the INHIBITION came out at 4.59%.
The same measure for `CC(C)N(Cc1ccc(C#N)cc1)C(=O)NCCNc1ncccn1`: 55.1%.
The figure for `Cn1cnnc1C1CCN(C(=O)CCCOc2ccccc2)CC1` is 28.8%; for `COc1ccc(CNC(=O)CCc2nnc3ccccn3c2=O)cc1` it is 25.3%.
Consider `CN(C1CCCC1)C(C)(C)C(=O)NCCS(C)(=O)=O`, for which the INHIBITION was determined as 42.4%.
As to `c1cncc(-c2ccc3c(c2)CCC32CCN(Cc3ccco3)CC2)c1`, the INHIBITION came to 26.5%.
The same measure for `CC(C)c1cc(C(=O)N[C@@H]2CC[C@@H](Oc3ccccc3)[C@@H]2O)on1`: -10.955%; for `CCCN(C)C(=O)c1ccc2c(c1)[nH]c(=O)n2CCOCC`: 3.47%.
The figure for `C=C(C)COc1ccccc1C(=O)NCCc1cc(O)nc(C)n1` is 41.3%; for `Cc1ccc(N2CC[C@H]3O[C@@H](C(=O)N4CCCCO4)CC[C@H]32)nn1` it is 3.69%.
Take `CNC(=O)CN1CCCC12CCN(Cc1c[nH]cn1)CC2`: the INHIBITION was found to be 19.5%.
The figure for `CCCn1ccnc1-c1nccn1CCN(C)C` is 34.1%.
The figure for `O=C(c1ncccn1)N1C[C@@H]2CN(CC3CC3)CCO[C@@H]2C1` is 31.9%; for `CCN1CCN(C(=O)c2cc(-c3cccs3)cs2)CC1` it is -15.5%.
Consider `Cn1nc(CN2CCCCC2)c2c1CN(C(=O)c1cccc(Cl)c1)C2`, for which the INHIBITION is -41.8%.
For `CCN(Cc1ccc(O)c(C(=O)O)c1)CC1CCCO1` (stereo not drawn), the INHIBITION amounted to 42.3%.
On to `Fc1cccc(CN2C[C@@H]3COC[C@]3(COCc3ccncc3)C2)c1`, for which the INHIBITION is 49.7%.
The same measure for `CS(=O)(=O)N1CCOCC2(CCN(C(=O)c3cccnc3)CC2)C1`: 18.5%; for `O=C(c1c[nH]c(=O)cn1)N1C[C@H]2CC[C@@H](C1)N(Cc1ccccc1)C2`: 17.2%; for `COCc1nc(C(=O)NS(=O)(=O)c2ccc(C)c(C)c2)cs1`: -1.7%.
As for `CCOc1ccc(NC(=O)N2CCOC(C(N)=O)C2)cc1C` (stereo not drawn), the INHIBITION turned out to be -5.08%.
For `OC(CN(Cc1ccccc1)Cc1ccon1)c1cccs1` (stereo not drawn), the INHIBITION turned out to be 70.1%.
In the case of `CCS(=O)(=O)N1CCC2(CC1)CN(CC1CCOC1)c1ccccc12` (stereo not drawn), the INHIBITION was determined as 73.8%.
The figure for `O=C(NCCCn1cccn1)c1nnc2ccccc2n1` is 37.9%; for `Cc1c(C2c3nc[nH]c3CCN2CCOCc2ccccc2)cnn1C` (stereo not drawn) it is 27.5%; for `Cc1cccc(NC(=O)C2CSCN2C(=O)c2cnccn2)c1C` (stereo not drawn) it is 33.35%.
The same measure for `Cc1cc(N2CCC3(CCCN(CCO)C3=O)C2)nc2cc(Cl)ccc12` (stereo not drawn): 16.1%; for `CC1(C)CC(N(Cc2ccccc2)Cc2c[nH]cn2)CC(C)(C)N1`: 13.2%; for `CC(C)Oc1cccc(CNC(=O)NC(C)(C(=O)O)c2ccco2)c1` (stereo not drawn): 14.4%.
The same measure for `COc1cc(CN(C)Cc2ccncc2)c(SC)cc1OC`: 39.3%; for `CCc1ccc(CN2CCC(c3ccccc3C(=O)O)C2)nc1` (stereo not drawn): -8.66%; for `Cc1nc(C2CCCN2C(=O)COc2ccccc2)ncc1C(N)=O` (stereo not drawn): 52%.
Regarding `COCc1ccccc1NCc1csc(NC(C)=O)n1`, the INHIBITION is reported as 89%.
The same measure for `CCN(CC)Cc1cc(C(=O)N2CCCC(CC)(C(=O)O)C2)c(C)o1` (stereo not drawn): 29.9%; for `CN(Cc1ccc(F)cc1F)Cc1cc2c(cc1Br)OCCO2`: 52.6%; for `O=C(NCc1cccnc1)N1CCn2c(Cn3cccn3)cnc2C1`: 57.9%.
Consider `CN(C)c1cnn(CC(=O)N2CCN(c3ccccc3)CC2)c(=O)c1`, for which the INHIBITION came to 53.7%.
Regarding `O[C@H]1COCCN(Cc2cccc(C(F)(F)F)c2)C1`, the INHIBITION is given as -4.82%.
In the case of `O=C(Cc1c[nH]c2ncccc12)NCC(O)c1ccccc1F` (stereo not drawn), the INHIBITION was 26.05%.
The figure for `O=C1COC2(CCN(CC3CC3)CC2)CN1c1ccsc1` is 78.8%.
Consider `COc1ccc(CN(C)C2CSCCSC2)c2cccnc12`, for which the INHIBITION is recorded as 57.4%.
`COc1ccc(Br)c(C(=O)NCC2CCN(S(=O)(=O)C3CC3)CC2)c1`: the INHIBITION is recorded as 38.5%.
The same measure for `CNc1cc2c(nn1)CCN(C(=O)c1cc(C)no1)C2`: -65.3%.
Consider `CC(C(=O)Nc1ncccn1)N1CCC(n2ccnc2)CC1` (stereo not drawn), for which the INHIBITION worked out at 54.4%.
The figure for `CC(=O)NC(C(=O)N1CCn2cncc2C1)C(C)C` (stereo not drawn) is 29.8%; for `CN(C)c1ccc(C(O)CNS(=O)(=O)C2CC2)cc1` (stereo not drawn) it is 38.1%.
With `CC(=O)c1cnc(NCCCN2CCOCC2)nc1C`, the INHIBITION was -4.96%.
As to `O=C(C1CC1)N1C[C@H]2CCCN(S(=O)(=O)c3cccc(F)c3)[C@H]2C1`, the INHIBITION is listed as 26.97%.
The same measure for `Cc1nc(N2CCN(C(=O)CC3CCCC3)CC2)c2cnn(C)c2n1`: 0.0944%; for `O=C(C1CC1)N1C[C@@H](F)[C@@H](OCc2nc3ccccc3o2)C1`: 13.1%; for `COc1cc(C(=O)N2CCCS2(=O)=O)ccc1OC(C)C`: 66.7%.
Take `CCc1ncncc1C(=O)NC1CCc2nc(C)cn2C1` (stereo not drawn): the INHIBITION was -53.5%.
For the compound `CS(=O)(=O)N1C[C@@H]2COC[C@]2(COCC(=O)N2CCCC2)C1`, the INHIBITION is 28.5%.
The figure for `CN(CCc1nc2cc(Cl)ccc2[nH]1)C(=O)c1ncn[nH]1` is 16.5%; for `O=C(N1CCOCC1)[C@@]12CCO[C@@H]1CCN(CC1CCCCC1)C2` it is 24.5%.
The figure for `O=C([C@@H]1COC[C@H]2CN(CC3CCCC3)C[C@H]21)N1CCOCC1` is 65.9%.
Consider `Cc1cn2nc(N3CCN(Cc4cc(C)on4)CC3)sc2n1`, for which the INHIBITION is reported as 7.08%.
The figure for `O=C(NCc1ccoc1)c1ccc(C2CCCN2CC2CCOCC2)s1` (stereo not drawn) is 22.7%.
The figure for `O=C1[C@@H]2CCN(Cc3ccoc3)C[C@@H]2OCCN1c1ccccc1` is 21.6%; for `O=C(O)c1cc2c(nc1NCC1CC1)CCN(C1CCOC1)CC2` (stereo not drawn) it is 29.8%.
For `O=C(O)c1ccccc1C1CCN(C2CCN(c3ccccc3)CC2)C1` (stereo not drawn), the INHIBITION was found to be 35.1%.
The figure for `CCn1ccnc1CN(C)c1cc(C2CC2)ncn1` is 52.6%; for `CC(=O)N1C[C@H]2CCCN(c3ncc(C)cn3)[C@H]2C1` it is 45.8%; for `COc1ccc(Cl)cc1CCNC(=O)NCc1cnn(C)c1C` it is -9.35%.
The figure for `Fc1ccccc1CC1CCN(Cc2cscn2)CC1` is 82.4%.
The same measure for `c1cc(-c2ccc3nc(C4CCN(CC5CC5)CC4)nn3c2)ccn1`: 47.9%.
`Cc1cc(C)c2nc(CN3CCOCC(O)C3)cc(O)c2c1` (stereo not drawn): the INHIBITION came out at 17.6%.
